# Unmarked numbers belong to inactive results. Inconclusive results are not listed. Where a call stands in place of a potency, no number is given. Activity calls are given as the source filed them. Unless noted, calls come from the whole dose curve.
# Experiments:
# [1] = Nuclear factor erythroid 2-related factor 2/antioxidant responsive element (Nrf2/ARE) small molecule agonists: qHTS cell viability counter screen in human keratinocytes (AID 1919968; active = well fitted curve in the direction sought with a large enough effect in the repeat runs; an effect the other way counts as inactive or inconclusive; note: nearly all actives have a fitted effect of over 55% in size)
# Method in brief: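 Parallel cytotoxicity read: KeratinoSens HaCaT cells, compound treatment 23 h, viability by CellTiter-Fluor fluorescence 1 h post-reagent.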
# [2] = Nuclear factor erythroid 2-related factor 2/antioxidant responsive element (Nrf2/ARE) small molecule agonists: luciferase reporter gene qHTS assay in human keratinocytes (AID 1919969); note: nearly all actives have a fitted effect of over 35% in size; note: potency is the fitted concentration of half-maximal effect
# [3] = target: Gonadotropin-releasing hormone receptor (Homo sapiens) (UniProt P30968); test: Human gonadotropin-releasing hormone receptor (GnRHR) small molecule agonists, calcium flux assay in GnRHR-HEK293 cells (AID 1920063); note: nearly all actives have a fitted effect of over 35% in size
# Method in brief: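 Calcium flux, agonist mode, human GnRHR stably integrated in HEK293; dye 1 h at 37 C before compound; Ex/Em=480/540 kinetic read, 3 min; 15 concentrations, triplicate.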
# [4] = target: KiSS-1 receptor (Homo sapiens) (UniProt Q969F8); test: Human kisspeptin (KISS1R) small molecule agonists, calcium flux assay in KISS1R-HEK293 cells (AID 1920064; active = well fitted curve in the direction sought with a large enough effect in the repeat runs; an effect the other way counts as inactive or inconclusive)
# Method in brief: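 Triplicate 15-concentration series were applied to dye-loaded human KISS1R HEK293 cells, and agonist-evoked calcium fluorescence was captured for 3 min.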
# [5] = G protein-coupled receptor (GPCR) small molecule agonists, calcium flux assay: HEK293 wild type cell line counter screen (AID 1920065)
# Method in brief: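 Non-specific calcium responders were flagged by adding DMSO-dissolved compounds to dye-loaded cells and reading 480/540 nm fluorescence each second for 3 min; ATP served as positive control.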
# [6] = p53 small molecule agonists, cell-based qHTS assay with human liver microsomes (AID 1963577)
# Method in brief: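 p53RE-bla cells, 4,000/well, compound added after 5 h, with human liver microsomes 0.5 mg/mL and NADPH 0.5 mg/mL final; 16 h at 37 C, then LiveBLAzer 2 h RT, fluorescence.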
# [7] = p53 small molecule agonists, cell-based qHTS assay with rat liver microsomes (AID 1963578)
# Method in brief: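 p53RE-bla cells, 4,000/well, pre-incubated 5 h, then given compounds plus rat liver microsomes (0.5 mg/mL final) and NADPH (0.5 mg/mL final). Incubation 16 h at 37 C; beta-lactamase reporter read by LiveBLAzer fluorescence after 2 h at room temperature.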
# [8] = p53 small molecule agonists, cell-based qHTS assay with human liver microsomes: qHTS cell viability counter screen (AID 1963579); note: nearly all actives have a fitted effect of over 45% in size
# Method in brief: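 p53RE-bla cells, 4,000/well, dosed 5 hours after plating, with human liver microsomes (0.5 mg/mL final) plus NADPH (0.5 mg/mL final), 16 hours at 37 C. Viability read as CellTiter-Glo luminescence after 30 min at room temperature.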
# [9] = p53 small molecule agonists, cell-based qHTS assay with rat liver microsomes: qHTS cell viability counter screen (AID 1963580); note: nearly all actives have a fitted effect of over 45% in size
# Method in brief: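 Cytotoxicity counter screen: intracellular ATP read by CellTiter-Glo luminescence in the p53 reporter wells. HCT-116 p53RE-bla cells were treated for 16 h at 37 C alongside rat liver microsomes and NADPH, each 0.5 mg/mL final.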
# [10] = p53 small molecule agonists, cell-based qHTS assay: qHTS cell viability counter screen (AID 1963581); note: nearly all actives have a fitted effect of over 45% in size
# Method in brief: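 Multiplexed with the reporter read, a CellTiter-Glo step (30 min, room temperature) gauges ATP-based viability of HCT-116 p53RE-bla cells after 16 h compound incubation at 37 C.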
# [11] = p53 small molecule agonists, cell-based qHTS assay (AID 1963582; active = well fitted activation curve with a large enough effect in the signal ratio in the repeat runs, not every such curve was filed as active; the % refers to the signal ratio)
# Method in brief: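 Beta-lactamase reporter cells (p53RE-bla) treated with compounds for 16 h at 37 C; FRET substrate, 2 h, room temperature; fluorescence intensity.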
# [12] = target: 5-hydroxytryptamine receptor 2A (Homo sapiens) (UniProt P28223); test: 5-hydroxytryptamine receptor 2A (HTR2A) small molecule antagonists, cell-based qHTS assay (AID 1963586); note: nearly all actives have a fitted effect of over 45% in size
# Method in brief: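 CHO cells stably expressing human HTR2A were plated for 18 h at 37 C, then loaded with calcium dye for 1 h. Compounds were preincubated 5 min at room temperature before DOI (4 nM solution) was added. Kinetic fluorescence was read for 3 min.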
# [13] = target: 5-hydroxytryptamine receptor 2A (Homo sapiens) (UniProt P28223); test: 5-hydroxytryptamine receptor 2A (HTR2A) small molecule agonists, cell-based qHTS assay (AID 1963587); note: nearly all actives have a fitted effect of over 30% in size
# Method in brief: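 Kinetic calcium-flux fluorescence (2 min, 1 sec intervals) after compound addition in agonist mode. HTR2A-CHO cells were cultured 18 h, then dye-loaded 1 h at 37 C.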
# [14] = target: Muscarinic acetylcholine receptor M1 (Homo sapiens) (UniProt P11229); test: Cholinergic receptor muscarinic 1 (CHRM1) small molecule agonists, cell-based qHTS assay (AID 1963589); note: nearly all actives have a fitted effect of over 35% in size
# Method in brief: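 qHTS, 15-point titration, 3 independent runs: compounds pin-transferred onto dye-loaded CHRM1-CHO cells (human M1), calcium fluorescence followed every second to detect agonism.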
# [15] = cAMP Responsive Elements (CRE) small molecule agonists, cell-based qHTS assay (AID 1963590)
# Method in brief: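 Quantitative HTS for CRE agonists: HEK 293T CRE-bla cells, overnight plating, 3 h compound incubation at 37 C/5% CO2, then 2 h room-temperature LiveBLAzer B/G FRET substrate loading.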
# [16] = target: Beta-2 adrenergic receptor (Homo sapiens) (UniProt P07550); test: Adrenergic beta2 receptor (ADRB2) small molecule antagonists, cell-based qHTS assay (AID 1963592); note: series mostly up to about 92 µM; nearly all actives have a fitted effect of over 50% in size
# Method in brief: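 Assay format: CHO-ADRB2 cells, 18-20hr seeding at 37C/5% CO2, then compound plus 1nM isoproterenol agonist mix for 0.5hr RT. Homogeneous time-resolved fluorescence cAMP detection after 1hr, expressed as 665/615 nm ratio.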
# [17] = target: Muscarinic acetylcholine receptor M1 (Homo sapiens) (UniProt P11229); test: Cholinergic receptor muscarinic 1 (CHRM1) small molecule antagonists, cell-based qHTS assay (AID 1963588); note: nearly all actives have a fitted effect of over 40% in size
# Method in brief: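 Compounds were tested at 15 concentrations in three independent runs. Dye-loaded CHRM1-CHO cells were exposed 5 min at room temperature before stimulation by acetylcholine added at 50nM. Intracellular calcium was read kinetically on FDSS for 3 min.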
# [18] = target: D(2) dopamine receptor (Homo sapiens) (UniProt P14416); test: Dopamine D2 receptor (DRD2) small molecule agonists, cell-based qHTS assay (AID 1963594); note: nearly all actives have a fitted effect of over 35% in size
# Method in brief: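 cAMP accumulation in DRD2-HEK293 cells measured by HTRF after 1 h detection; compounds added 10 min before NKH477 (200nM […]) forskolin-analogue stimulation, 30 min at room temperature, with Ro20-1724 present at 0.1 mM final.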
# [19] = target: D(2) dopamine receptor (Homo sapiens) (UniProt P14416); test: Dopamine D2 receptor (DRD2) small molecule antagonists, cell-based qHTS assay (AID 1963595; active = well fitted inhibition curve with a large enough effect in the signal ratio in the repeat runs, with a control signal flat; the % refers to the signal ratio)
# Method in brief: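 HEK293 cells stably expressing DRD2 were preincubated with 0.1 mM Ro20-1724, then with compound for 10 min at room temperature. Cells were stimulated with 200 nM NKH477 plus 12 nM quinpirole for 30 min, and cAMP was read by HTRF.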
# [20] = cAMP Responsive Elements (CRE) small molecule antagonists, cell-based qHTS assay (AID 1963591; active = well fitted inhibition curve with a large enough effect in the signal ratio in the repeat runs, not every such curve was filed as active; the % refers to the signal ratio)
# Method in brief: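 Fluorescence intensity from cleaved LiveBLAzer B/G substrate (2 h, room temperature) quantified CRE-bla activity in HEK 293T cells exposed 3 h to compound with 0.25 uM final NKH477.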
# Chain of Gonadotropin-releasing hormone receptor (Homo sapiens) (P30968 whole entry, looked up): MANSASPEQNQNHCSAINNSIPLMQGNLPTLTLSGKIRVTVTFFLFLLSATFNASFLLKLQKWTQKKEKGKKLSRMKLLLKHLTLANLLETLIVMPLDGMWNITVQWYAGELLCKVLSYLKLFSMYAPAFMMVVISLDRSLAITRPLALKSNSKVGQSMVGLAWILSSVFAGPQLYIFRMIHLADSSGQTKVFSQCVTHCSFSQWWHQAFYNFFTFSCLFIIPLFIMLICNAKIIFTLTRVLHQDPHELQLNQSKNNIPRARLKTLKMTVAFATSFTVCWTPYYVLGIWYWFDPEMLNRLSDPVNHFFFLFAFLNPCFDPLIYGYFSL
# Chain of Beta-2 adrenergic receptor (Homo sapiens) (P07550 whole entry, looked up): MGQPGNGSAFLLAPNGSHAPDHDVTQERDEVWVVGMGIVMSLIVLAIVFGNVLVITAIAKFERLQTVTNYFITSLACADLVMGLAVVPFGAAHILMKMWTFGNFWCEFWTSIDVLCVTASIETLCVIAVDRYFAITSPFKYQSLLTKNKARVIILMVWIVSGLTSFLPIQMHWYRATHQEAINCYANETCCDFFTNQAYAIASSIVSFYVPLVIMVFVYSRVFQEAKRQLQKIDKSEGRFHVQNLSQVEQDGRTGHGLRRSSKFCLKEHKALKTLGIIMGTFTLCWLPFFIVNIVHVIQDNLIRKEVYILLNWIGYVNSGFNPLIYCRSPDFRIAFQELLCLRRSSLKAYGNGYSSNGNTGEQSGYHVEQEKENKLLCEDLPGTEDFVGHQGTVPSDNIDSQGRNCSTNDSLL
# Chain of D(2) dopamine receptor (Homo sapiens) (P14416 whole entry, looked up): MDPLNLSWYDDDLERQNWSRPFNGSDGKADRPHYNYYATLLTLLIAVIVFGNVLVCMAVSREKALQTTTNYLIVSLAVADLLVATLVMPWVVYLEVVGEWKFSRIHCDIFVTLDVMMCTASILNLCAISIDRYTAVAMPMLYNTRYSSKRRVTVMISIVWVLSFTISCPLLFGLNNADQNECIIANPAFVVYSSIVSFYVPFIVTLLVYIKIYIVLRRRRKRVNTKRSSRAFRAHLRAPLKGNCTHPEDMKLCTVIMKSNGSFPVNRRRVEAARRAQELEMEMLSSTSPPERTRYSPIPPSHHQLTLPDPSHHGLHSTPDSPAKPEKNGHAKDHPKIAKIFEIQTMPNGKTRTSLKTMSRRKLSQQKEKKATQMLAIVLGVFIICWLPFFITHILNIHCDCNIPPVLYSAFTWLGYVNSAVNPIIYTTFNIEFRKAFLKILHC
# Chain of Muscarinic acetylcholine receptor M1 (Homo sapiens) (P11229 whole entry, looked up): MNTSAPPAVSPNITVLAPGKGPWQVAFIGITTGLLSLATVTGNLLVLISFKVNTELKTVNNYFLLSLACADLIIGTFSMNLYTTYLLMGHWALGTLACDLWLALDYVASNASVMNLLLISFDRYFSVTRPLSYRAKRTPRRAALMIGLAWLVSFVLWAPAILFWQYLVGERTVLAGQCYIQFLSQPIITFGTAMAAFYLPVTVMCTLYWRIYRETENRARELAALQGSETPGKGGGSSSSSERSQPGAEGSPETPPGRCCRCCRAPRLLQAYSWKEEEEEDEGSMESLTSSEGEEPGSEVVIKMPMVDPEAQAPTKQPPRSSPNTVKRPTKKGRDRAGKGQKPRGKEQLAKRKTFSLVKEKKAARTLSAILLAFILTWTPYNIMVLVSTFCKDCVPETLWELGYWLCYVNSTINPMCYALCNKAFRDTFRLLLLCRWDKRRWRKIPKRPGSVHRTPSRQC
# Chain of KiSS-1 receptor (Homo sapiens) (Q969F8 whole entry, looked up): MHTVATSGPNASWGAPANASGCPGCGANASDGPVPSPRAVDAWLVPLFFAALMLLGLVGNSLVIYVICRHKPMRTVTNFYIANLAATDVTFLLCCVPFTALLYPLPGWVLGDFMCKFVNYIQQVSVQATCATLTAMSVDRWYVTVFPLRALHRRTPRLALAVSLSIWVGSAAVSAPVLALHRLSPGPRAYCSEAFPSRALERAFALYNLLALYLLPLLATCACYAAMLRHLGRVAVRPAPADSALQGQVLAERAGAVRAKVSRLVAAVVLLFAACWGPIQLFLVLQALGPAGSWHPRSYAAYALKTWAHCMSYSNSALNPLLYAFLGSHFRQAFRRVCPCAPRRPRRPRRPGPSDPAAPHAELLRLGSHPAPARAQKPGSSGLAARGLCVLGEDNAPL
# Chain of 5-hydroxytryptamine receptor 2A (Homo sapiens) (P28223 whole entry, looked up): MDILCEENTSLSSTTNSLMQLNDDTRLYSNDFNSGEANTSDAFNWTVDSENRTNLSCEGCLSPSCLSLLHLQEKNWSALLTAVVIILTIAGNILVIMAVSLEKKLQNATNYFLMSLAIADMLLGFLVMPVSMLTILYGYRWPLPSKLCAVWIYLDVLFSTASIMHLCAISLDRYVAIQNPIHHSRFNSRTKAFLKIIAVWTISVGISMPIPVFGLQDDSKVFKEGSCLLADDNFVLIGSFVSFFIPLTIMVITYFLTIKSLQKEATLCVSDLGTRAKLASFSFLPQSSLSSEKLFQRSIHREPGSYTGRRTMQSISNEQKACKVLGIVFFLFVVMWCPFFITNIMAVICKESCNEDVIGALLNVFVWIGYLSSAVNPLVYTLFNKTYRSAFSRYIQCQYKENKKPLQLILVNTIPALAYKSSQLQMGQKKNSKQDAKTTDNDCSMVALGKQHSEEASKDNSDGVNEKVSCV
SMILES,Potency [1],Potency [2],Potency [3],Potency [4],Potency [5],Potency [6],Potency [7],Potency [8],Potency [9],Potency [10],Potency [11],Potency [12],Potency [13],Potency [14],Potency [15],Potency [16],Potency [17],Potency [18],Potency [19],Potency [20]
COC1CC(=C(c2cccs2)c2cccs2)C[N+](C)(C)C1 (configuration not stated),inactive,inactive,inactive,inactive,inactive,inactive,inactive,inactive,inactive,inactive,inactive,inactive,inactive,inactive,inactive,inactive,,,,
COC(=O)N(C(=O)N1CO[C@@]2(C(=O)OC)Cc3cc(Cl)ccc3C2=N1)c1ccc(OC(F)(F)F)cc1,inactive,inactive,inactive,inactive,inactive,inactive,inactive,inactive,inactive,inactive,inactive,inactive,inactive,inactive,,inactive,inactive,inactive,inactive,
C[C@@H]1CC2=CC(=O)CC[C@@H]2[C@H]2CC[C@@]3(C)[C@@H](CC[C@]3(C)O)[C@@H]21,inactive,inactive,inactive,inactive,inactive,inactive,inactive,inactive,inactive,inactive,inactive,inactive,inactive,inactive,,inactive,inactive,inactive,,
C=C1C[C@@H]2[C@H](CC[C@]3(C)C(=O)CC[C@@H]23)[C@@]2(C)C=CC(=O)C=C12,inactive,29.8 µM (active),inactive,inactive,inactive,inactive,inactive,inactive,inactive,inactive,inactive,inactive,inactive,inactive,,,,inactive,inactive,
Cc1cc(Cl)ccc1O[C@H](C)C(=O)O,inactive,inactive,inactive,inactive,inactive,inactive,inactive,inactive,inactive,inactive,inactive,inactive,inactive,,,inactive,inactive,inactive,inactive,inactive
CS(=O)(=O)c1ccc(C(=O)C2C(=O)CCCC2=O)c(Cl)c1COCC(F)(F)F,inactive,inactive,inactive,inactive,inactive,inactive,inactive,inactive,inactive,inactive,inactive,inactive,inactive,,,inactive,inactive,inactive,,
CN(C)CCc1c[nH]c2ccc(O)cc12,inactive,67 µM (active),inactive,inactive,inactive,inactive,inactive,inactive,inactive,inactive,inactive,inactive,,inactive,inactive,,inactive,,,inactive

# From PubChem BioAssay (Tox21)
